# Screening data from PubChem.
# DAX1 inh-1: inhibits human nuclear receptor DAX1. P51843. AID 504766. HEK293 Gal4-DAX1 luciferase reporter, luminescence. inhibition, % at 6.75 µM. actives 0.99% (n = 340,000);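 active = inhibition above the mean over all tested compounds plus 3 SD, cut at about 4.2% in these data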;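 note: inhibition shows as a rise in luminescence from relieved DAX1 repression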
# Target sequence (P51843 207-470 limits assumed): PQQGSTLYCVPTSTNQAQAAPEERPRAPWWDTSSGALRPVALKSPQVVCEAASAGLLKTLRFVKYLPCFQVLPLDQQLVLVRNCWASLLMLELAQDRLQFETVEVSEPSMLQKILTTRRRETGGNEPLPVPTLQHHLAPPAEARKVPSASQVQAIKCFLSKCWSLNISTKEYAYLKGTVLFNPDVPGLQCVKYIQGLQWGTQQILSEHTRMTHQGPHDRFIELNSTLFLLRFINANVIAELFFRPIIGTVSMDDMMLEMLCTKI
# DAX1 inh-2: DAX1 (NR0B1) inhibition, primary screen; actives 1.1% (n = 370,000); HEK293T StAR-luciferase reporter, SF-1/DAX-1 repression relief; AID 652010; inhibition, % at 6.8 µM;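 active = inhibition above the mean over all tested compounds plus 3 SD, cut at about 3.6% in these data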;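 note: higher inhibition means more luminescence from relief of DAX-1 repression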
# hcDAF12 agonist: activates DAF-12 receptor from parasite H. contortus; actives 1.4% (n = 370,000); AID 652067; HEK293 hcDAF-12 lit1-tk-luc reporter, luminescence; 0% DMSO, 100% Δ7-dafachronic acid; activation, % at 6.8 µM;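 active = activation above the mean of all tested compounds plus 3 SD, cut at about 5.5% in these data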
# hgDAF12 agonist: hgDAF-12 agonism, primary luciferase screen | actives 1.8% (n = 370,000) | AID 687014 | HEK293 GAL4-hgDAF12 UAS-luciferase reporter, agonist luminescence; normalized to butyrate control | activation, % at 6.8 µM;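 active = activation above a cutoff set at the mean of all screened compounds plus 3 SD, cut at about 10% in these data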
# ssDAF12 agonist: activators of S. stercoralis DAF-12 nuclear receptor. actives 1% (n = 370,000). HEK293 ssDAF-12/GRIP1 lit1-tk-luc reporter, luminescence; % of 3 µM dafachronic acid response. activation, % at 6.8 µM;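 active = activation above the mean over all tested compounds plus 3 SD, cut at about 0.9% in these data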
# A number is an active result; 0 = inactive; - = no result shown. Most compounds without a hit are left out; they make up all but 4.1% or so of the library.
SMILES,DAX1 inh-1,DAX1 inh-2,hcDAF12 agonist,hgDAF12 agonist,ssDAF12 agonist
CCCCCCCCN1C(=O)[C@@H](CC(=O)NCCc2ccccc2OC)C[C@@]2(C(=O)OC)C1=C[C@H](C(C)(C)C)O[C@@H]2C,-,0,0,0,0
CCCC[C@H]1C2CC(OC(=O)NCc3ccc(Cl)cc3)C(C2)[C@H]2CCCCN21 (stereo partly drawn),-,0,0,0,0
COc1ccc(C(=O)/C=C/c2ccc(OC3CSC3)cc2)cc1OC,0,0,0,0,0
O=C(O)c1ccc(-c2ccccc2)[nH]c1=O,5.4,0,0,0,0
CCS(=O)(=O)N1CCN(Cc2ccccc2OC)CC1,0,0,0,0,1.2
CCn1c(CC(=O)Nc2ccccc2F)nnc1SCC(=O)NC1=NCCS1,0,0,0,0,0
CNc1nc2c(-c3ccc(Cl)cc3)nnn2c2ccccc12,0,0,0,0,0
O=C(O)c1cccc(N2C(=O)c3ccc(C(=O)c4cccc([N+](=O)[O-])c4)cc3C2=O)c1,0,0,0,0,5.8
CCCC1CCC2(CC1)CCC2OC(=S)Nc1ccccc1OC (stereo not drawn),-,-,0,0,0
CCn1cc(CN2CCCC(CNC(=O)COc3ccccc3OC)C2)c(C)n1 (stereo not drawn),0,0,0,0,0
COc1ccc2cc(C#N)c(SCC(=O)N3CCCC3)nc2c1,0,0,0,0,0
O=C(Nc1ccc(OC(F)(F)F)cc1)c1cnccn1,6.4,0,0,0,0
CN(Cc1ccccc1)C(=O)c1cccc(NC(=O)Cc2ccc(NC(=O)C3CCCN(S(=O)(=O)c4cccc([N+](=O)[O-])c4)C3)cc2)c1 (stereo not drawn),-,0,0,0,0
N#CC1(NC(=O)CSc2nc3ccccc3o2)CCCCC1,4.9,0,0,0,0
O=C1NC(=S)S/C1=C\c1cc(Cl)ccc1Cl,0,3.7,0,0,0
O=C(N/N=C/C=C\c1ccccc1[N+](=O)[O-])c1ccccn1,0,0,0,10.7,0
O=C(N/N=C/C1CC2CCC1C2)C1CC1 (stereo not drawn),0,3.7,0,0,0
CC(C)(C)NC(=O)C(c1cc2ccccc2o1)n1c(=O)c(-c2ccccc2)nc2ccccc21 (stereo not drawn),-,0,0,0,1.1
O=C(CCCN=C1NS(=O)(=O)c2ccccc21)OCC(=O)c1ccccc1Cl,0,0,0,0,0
Cc1ccc2nc(SCC(=O)Nc3cc([N+](=O)[O-])ccc3F)[nH]c2c1,0,0,6.1,0,0
COc1cc(CNc2nc3ccccc3s2)cc(OC)c1OC,0,0,0,0,0
Cc1ccc(Cc2c(-c3cccc(Br)c3)nc3ccc(Br)cn23)cc1,-,0,0,0,0
Nc1nc(SCc2ccccc2)sc1C(=O)N1CCCCC1,0,0,0,11,0
CSc1ncccc1C(=O)Nc1cc(C)ccn1,0,0,0,0,0
CCCC(=O)OC12CCCN(C1)/C(=C/c1cccc(Cl)c1)C2 (stereo not drawn),-,0,0,0,0
SMILES,DAX1 inh-1,DAX1 inh-2,hcDAF12 agonist,hgDAF12 agonist,ssDAF12 agonist
CC(=O)Nc1ccc(NC(=O)c2cc(-c3ccc(F)cc3C)n[nH]2)cc1,-,4.1,0,13,0
O=C(CCC1CCCC1)NCCCNC(=O)CCC1CCCC1,0,0,5.9,0,0
COc1ccc(CN(CCN2CCOCC2)C(=O)c2cccc(F)c2F)cc1OC,-,0,0,0,0
C(=NOCc1ccccc1)c1ccncc1,0,0,0,0,0
O=C(CN1CCCC1)Nc1ccc(-c2nc3cc(NC(=O)CN4CCCC4)ccc3o2)cc1,5.8,0,0,0,0
CCOC(=O)/C(C#N)=C/C1=C(N2CCOCC2)C(C)(C)OCC1,4.3,0,0,0,0
N#Cc1ccc(N2C(=O)[C@@H]3C(C(=O)c4cnccn4)=NN[C@@H]3C2=O)cc1,-,0,0,0,0
COc1cccc(-c2sc3ccc(OC)cc3c2-c2cnc(N3CCOCC3)nc2)c1,-,0,0,11,0
O=C(NCc1ccco1)c1cnc2sccn2c1=O,0,0,0,0,0
O=C(Nc1ccc(Br)cc1)c1ccco1,0,0,0,0,0
CCN(CC)S(=O)(=O)c1cccc(C(=O)Nc2cc(C)on2)c1,0,0,0,0,0
Cc1ccc(C)c(NC(=O)CNC(=O)N2CC(=O)Nc3ccccc32)c1,0,0,0,0,0
CS(=O)(=O)N1CCC(C(=O)Nc2ccc3c(c2)OCO3)CC1,0,0,0,0,0
O=C(CC1Oc2ccccc2NC1=O)NCc1ccc(Cl)cc1 (stereo not drawn),4.4,0,0,0,0
CC(OC(=O)c1ccccn1)C(=O)Nc1ccc2c(c1)OCCO2 (stereo not drawn),0,0,0,11.1,0
COc1cc(NC(=O)C/C(C)=N/NC(=O)c2cccc(O)c2)c(OC)cc1Cl,0,0,6.1,12,0
CCSc1nnc(-c2ccc(OC)cc2)o1,0,0,0,12,0
CNC(=O)c1ncnnc1N(C)C(=O)NCc1ccccc1,9.6,0,0,0,0
COc1ccc(-c2nnc(SCc3c(C)noc3C)o2)cc1,0,0,0,0,0
CCOc1ccc(N(Cc2nnc3n2CCCCC3)C(=O)Nc2cccc(C)c2)cc1,6.6,0,0,0,0
Cc1ccc2nc(-c3ccccc3)nn2c1,0,0,6.5,0,0
O=C(CCN1C(=O)c2ccccc2C1=O)Nc1ccc(-c2nc3ccccc3s2)cc1,0,0,0,0,0
Cc1ccc2nc(-c3cccc(N)c3)[nH]c2c1,0,0,0,0,0
CC(C)C(OC(=O)c1ccccc1)c1nccc2ccccc12 (stereo not drawn),4.2,0,0,0,0
Cc1ccc2nc(N3CCN(Cc4nnnn4C4CCCC4)CC3)c(C#N)cc2c1,5.7,0,0,0,0
CN(Cc1nc(-c2cccc(Cl)c2)no1)C1CCOCC1,0,0,0,12,0
O=C(Nc1nccs1)c1ccc(Cl)nc1,0,0,5.9,0,0
O=C(CNC(=S)N(Cc1ccccc1)Cc1cccs1)NCc1ccc(F)cc1,0,0,6.4,0,0
O=C(COC(=O)c1ccncc1)c1ccc(Br)cc1,4.6,0,0,0,0
Cc1ccc(C2/C(=C(\O)c3ccc4c(c3)OCCO4)C(=O)C(=O)N2Cc2cccnc2)cc1 (stereo not drawn),0,0,0,0,0
